Compound activity as filed in PubChem.
MIN6 prolif – MIN6 beta-cell proliferation induction. 330,000 compounds, 0.29% hits. MIN6 cells proliferation, ATPlite luminescence, 48 h; cells starved in 0.2% serum; 100% = growth in 10% serum. proliferation, % at 10 µM;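 active = compounds whose signal lies at least 3.5 SD above the mean of all wells on their plate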
SMARCA2 activ – activators of SMARCA2 function | activation, % at 9.1 µM | 370,000 compounds, 1% hits | AID 652017 | MG213 cells, MMTV-luciferase reporter, dexamethasone, overnight; in the data active = activation above about 7.8%
PfM18AAP inh – blocks P. falciparum M18 aspartyl aminopeptidase | recombinant PfM18AAP, H-Glu-NHMec fluorogenic cleavage | inhibition, % at 7.35 µM | 290,000 compounds, 1.2% hits;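 active = inhibition above the campaign mean inhibition over all tested compounds plus 3 SD, cut at about 28% in these data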
Exocytosis inh – blocks lytic granule exocytosis; TALL-104 LAMP-1 surface exposure, flow cytometry; cells stimulated with thapsigargin and PMA; inhibition, % at 10 µM; 360,000 compounds, 0.66% hits; AID 651702;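 active = inhibition above about 55%, limit read from the data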
ALR H2O2 inh – inhibitors of human sulfhydryl oxidase ALR | P55789 | purified ALR, DTT oxidation, H2O2 HRP-luminol luminescence | inhibition, % (test concentration not listed) | 290,000 compounds, 3.8% hits;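 active = mean replicate inhibition above about 79%, with every replicate also reaching it, limit read from the data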
Target sequence (P55789 whole entry, looked up): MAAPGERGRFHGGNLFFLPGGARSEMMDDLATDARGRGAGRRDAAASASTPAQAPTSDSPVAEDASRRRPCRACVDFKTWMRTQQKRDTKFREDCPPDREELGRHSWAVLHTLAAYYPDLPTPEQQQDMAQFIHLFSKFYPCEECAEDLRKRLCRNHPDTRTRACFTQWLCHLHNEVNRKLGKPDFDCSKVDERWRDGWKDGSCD
GASC-1 inh – inhibitors of human GASC-1 (JMJD2C) demethylase. 330,000 compounds, 0.069% hits. Q9H3R0. GST-JMJD2C(1-420) H3K9me3 demethylation, DELFIA europium. inhibition, % at 2.35 µM. AID 2099;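 active = more than half of a compound's replicate wells show inhibition beyond 50%, single wells judged on their own value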;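 also: signal counts dimethyl H3K9 product captured on neutravidin plate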
Target sequence (Q9H3R0 1-420 limits assumed): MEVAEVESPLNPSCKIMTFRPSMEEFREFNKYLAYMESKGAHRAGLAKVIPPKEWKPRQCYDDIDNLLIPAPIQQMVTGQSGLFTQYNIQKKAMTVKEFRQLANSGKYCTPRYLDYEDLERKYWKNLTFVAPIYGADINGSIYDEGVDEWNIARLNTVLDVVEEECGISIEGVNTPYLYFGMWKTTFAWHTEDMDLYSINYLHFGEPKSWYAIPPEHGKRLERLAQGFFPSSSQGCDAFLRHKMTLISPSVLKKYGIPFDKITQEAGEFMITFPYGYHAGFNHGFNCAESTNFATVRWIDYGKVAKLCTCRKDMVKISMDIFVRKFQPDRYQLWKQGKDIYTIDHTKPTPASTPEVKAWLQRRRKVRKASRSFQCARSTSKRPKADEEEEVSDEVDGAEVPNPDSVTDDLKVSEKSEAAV
Of the large screens only hits and unclear results are named; the others gave an inactive call. Most compounds without a hit are left out; they make up all but 5.4% or so of the library.

O=C(O)c1[nH]c2ccccc2c1NS(=O)(=O)c1ccc(F)cc1	ALR H2O2 inh 94
COc1cc(/C=N/N=C2/NC(=O)C(c3ccccc3)S2)ccc1O (configuration not stated)	ALR H2O2 inh 99
Cc1cc(N=Nc2ccc(Cl)cc2)cc(CN2CCCC2)c1O	ALR H2O2 inh 99
CC(=O)Nc1ccc(NC2CCCCC2NS(=O)(=O)c2ccccc2)cc1 (configuration not stated)	ALR H2O2 inh 98.9
COc1cc(O)c(C(CCN2CCCC(C)C2)c2ccc(N(C)C)cc2)c(OC)c1 (configuration not stated)	ALR H2O2 inh 98 (no result: PfM18AAP inh)
CC(C)CN1C[C@@H]2CSCCS(=O)(=O)N2C1=O	none (no result: MIN6 prolif, PfM18AAP inh, Exocytosis inh, ALR H2O2 inh, GASC-1 inh)
COc1cccc(-c2nc(CS(=O)(=O)CC(=O)N3CCN(C)CC3)c(C)o2)c1	ALR H2O2 inh 97
COc1ccc2c(c1)CNC2CS(=O)(=O)NC1CCCC1 (configuration not stated)	none (no result: MIN6 prolif, PfM18AAP inh, Exocytosis inh, ALR H2O2 inh, GASC-1 inh)
O=C(CSC(=S)N1CCCC1)c1cc(Br)cc(Br)c1O	GASC-1 inh 58 (no result: Exocytosis inh)
COc1ccc(-c2ncncc2-c2ccc(OC)c(OC)c2)c(O)c1	none
CN(C)c1ccc(C(=O)Nc2nc3c(s2)CCCC3)cc1	ALR H2O2 inh 96
Cc1onc(-c2ccccc2Cl)c1C(=O)NNC(=O)c1ccc(F)cc1	none (no result: ALR H2O2 inh)
CCCCCCCCN1C(=O)[C@H](CC(=O)NCc2cccc(C(F)(F)F)c2)C[C@@]2(C(=O)OC)CC(C)(C)CC=C12	none (no result: MIN6 prolif, PfM18AAP inh, ALR H2O2 inh, GASC-1 inh)
COc1ccccc1N(C(C)=O)C1=C(Cl)C(=O)c2ccccc2C1=O	Exocytosis inh 60.5 (no result: MIN6 prolif, PfM18AAP inh, ALR H2O2 inh, GASC-1 inh)
O=C(N[C@H](c1cccc(Br)c1)[C@@H]1CCCC=C1c1ccccc1)C(F)(F)F	none (no result: MIN6 prolif, PfM18AAP inh, Exocytosis inh, ALR H2O2 inh, GASC-1 inh)
COc1ccc(N2CCN(C(=O)NC34CC5CC(CC(C5)C3)C4)CC2)cc1	ALR H2O2 inh 85.4
O=C(c1cc(-c2cccnc2)nc2ccccc12)N1CCCc2ccccc21	ALR H2O2 inh 95
O=C1NN(c2cccc(Br)c2)C(=O)/C1=C\c1ccccc1	ALR H2O2 inh 89
CCOC(=O)[C@]12CCC=C1N(Cc1cccc3ccccc13)C(=O)[C@H](CC(=O)NCCCN1CCCC1=O)C2	none (no result: MIN6 prolif, PfM18AAP inh, ALR H2O2 inh, GASC-1 inh)
Cc1ccc(N2C(=O)c3cccc4c([N+](=O)[O-])ccc(c34)C2=O)c2cccnc12	none (no result: ALR H2O2 inh)
COc1ccc(/C=N\Nc2ccc([N+](=O)[O-])cc2)c(C(=O)O)c1OC	ALR H2O2 inh 98
COCCNC(=S)Nc1ccccn1	none
Cn1c(Oc2cccnc2CN2CCCC2)nc2cc(-c3cccc(C(F)(F)F)c3)sc2c1=O	Exocytosis inh inconclusive (no result: MIN6 prolif, PfM18AAP inh, ALR H2O2 inh, GASC-1 inh)
Cc1ccccc1CSCC(=O)NCc1ccco1	ALR H2O2 inh 88.4
Cc1onc(-c2ccccc2)c1C(=O)Nc1nc2c(s1)CCCC2	none
Nc1nc(SCC(=O)Nc2ccc([N+](=O)[O-])cc2)n[nH]1	ALR H2O2 inh 97.2
COC1=C[C@H](C(=O)N[C@H]2CCCC[C@@H]2NC(C)=O)[C@@]2(C)Cc3ccccc3[C@H]2CC1=O	none (no result: MIN6 prolif, PfM18AAP inh, Exocytosis inh, ALR H2O2 inh, GASC-1 inh)
O=C1CCc2cc(S(=O)(=O)NC(Cc3ccccc3)C(=O)NC3CCCC3)ccc2N1 (configuration not stated)	ALR H2O2 inh 84.0
COC(=O)[C@]12C[C@H](CC(=O)NCc3cccc(C(F)(F)F)c3)C(=O)N(CCC3=CCCCC3)C1=C[C@H](C(C)C)O[C@@H]2C1CC1	none (no result: MIN6 prolif, PfM18AAP inh, Exocytosis inh, ALR H2O2 inh, GASC-1 inh)
CCCC(c1nnnn1C(C)(C)C)N1CCN(c2ccccc2)CC1 (configuration not stated)	ALR H2O2 inh 98
c1ccc(-c2cn3c(n2)-c2ccccc2C3)cc1	ALR H2O2 inh 95
COC(=O)c1ccccc1NC(=O)CSc1nc(O)cc(=O)n1C1CCCC1	ALR H2O2 inh 98
Cc1c(C(=O)N2CCCC2)sc(NC(=O)c2ccc(Cl)cc2)c1C#N	none
Nc1nc(-c2ccc(Oc3ccccc3)cc2)cs1	ALR H2O2 inh 99
CSc1nc(=S)cc(C)[nH]1	PfM18AAP inh 43 (no result: ALR H2O2 inh)
CC1(C)C(=O)OC(c2cc(Br)ccc2O)C(C)(C)C1=O (configuration not stated)	ALR H2O2 inh 98
CC(COc1cccc(Br)c1)CN1CCC(C(O)(c2ccccc2)c2ccccc2)CC1 (configuration not stated)	none (no result: MIN6 prolif, PfM18AAP inh, Exocytosis inh, ALR H2O2 inh, GASC-1 inh)
COc1ccc(C(=O)NC(=S)NNC(=O)c2cnccn2)cc1OC	ALR H2O2 inh 98
O=C(CSc1ccc2ccccc2c1)N1CCN(c2ccc(O)cc2)CC1	ALR H2O2 inh 98.5
O=C(Nc1cccnc1)c1ccc([N+](=O)[O-])o1	SMARCA2 activ 7.8
CCn1cc(C(=O)N2CCN(c3ccccn3)CC2)c2cc(OC)c(OC)cc2c1=O	SMARCA2 activ 8.4 (no result: MIN6 prolif)
CNC(=S)N1CCN(c2ccc(OC)cc2)CC1	ALR H2O2 inh 96.0
CC(CCc1ccccc1)NC(=O)CN1CCN(c2ccc(O)cc2)CC1 (configuration not stated)	ALR H2O2 inh 99.9
CC(C)(C)OC(=O)N1c2ccccc2[C@]2(N3CCCC3)C[C@H](C(=O)O)N(C(=O)OC(C)(C)C)[C@H]12	none (no result: MIN6 prolif, PfM18AAP inh, Exocytosis inh, ALR H2O2 inh, GASC-1 inh)
CCS(=O)(=O)N1CCN=C1SCc1ccccc1	none
CCN(CC)c1ccc(CNc2nnnn2C)cc1	ALR H2O2 inh 99
COc1cc(/C=C(/C#N)C(=O)c2c(C)[nH]c3ccccc23)ccc1OCC#N	Exocytosis inh 56.7
CC(=O)NS(=O)(=O)c1ccc(NC(=O)c2cccc(S(=O)(=O)N3CCc4ccccc43)c2)cc1	ALR H2O2 inh 97
O=C1CC(c2ccco2)CC(O)=C1C=NCC1NCCc2ccccc21 (configuration not stated)	PfM18AAP inh 29
CCOC(=O)N1CCN(C(=O)C[C@H]2C[C@@]3(C(=O)OC)C(=C[C@H](COCc4ccccc4)O[C@@H]3C)N(Cc3cccc4ccccc34)C2=O)CC1	none (no result: MIN6 prolif, PfM18AAP inh, Exocytosis inh, ALR H2O2 inh, GASC-1 inh)
CCOC(=O)Cc1csc(NC(=O)CSc2nnc(-c3ccncc3)n2Cc2ccco2)n1	ALR H2O2 inh 97
CCc1c(-c2cccc(OC)c2)ncn1CCc1ccccc1OC	none (no result: MIN6 prolif, PfM18AAP inh, Exocytosis inh, ALR H2O2 inh, GASC-1 inh)
COc1ccccc1N1CCN(C(=O)c2cc(C(C)(C)C)oc2C)CC1	PfM18AAP inh 28.5
NC(=O)c1cc2ccc(O)cc2oc1=Nc1ccccc1	SMARCA2 activ 7.9 (no result: MIN6 prolif, ALR H2O2 inh)
Cc1cc(N=Nc2ccc(Cl)cc2)cc(CN2CCOCC2)c1O	GASC-1 inh inconclusive (no result: ALR H2O2 inh)
O=C(CSc1ncn[nH]1)NCc1ccc(Cl)cc1	none
CNC(=S)N/N=C(\C)c1ccc(N2CCOCC2)cc1	none (no result: MIN6 prolif, ALR H2O2 inh)
CC(=O)c1ccc(N2CCN(C(=O)Nc3ccc(C)cc3)CC2)cc1	none
CCC(=O)N[C@H]1C[C@@H]2O[C@@H](CO)CC[C@@H]2O[C@@H]1CCc1ccc(-c2cccc(OC)c2)cc1	none (no result: MIN6 prolif, PfM18AAP inh, Exocytosis inh, ALR H2O2 inh, GASC-1 inh)
O=C(CSc1n[nH]c(-c2ccncc2)n1)c1ccccc1	none
COC(=O)c1cc(NC(=O)CSC2=NCCS2)cc(C(=O)OC)c1	ALR H2O2 inh 98
O=C(N/C(=C/c1ccco1)C(=O)N1CCCCCC1)c1ccccc1	none
COc1cc(C(c2c(C)[nH][nH]c2=O)c2c(C)[nH][nH]c2=O)cc(Cl)c1O	none
CC(C)Cn1c(-c2csc(C(C)C)c2)n[nH]c1=S	ALR H2O2 inh 93.9
COc1cc2c(c(OC)c1OC)-c1ccc(NCc3ccccc3)c(=O)cc1C(NC(C)=O)CC2 (configuration not stated)	none (no result: MIN6 prolif, PfM18AAP inh, ALR H2O2 inh, GASC-1 inh)
